# Laboratory results from the supplement of paper PMC3484114.
# ± gives the standard deviation.
# Test system: OVCAR-3-derived ovarian cancer stem-like cells (spheroids)
# Experiment: cell growth relative to untreated control; higher = more growth (less inhibition)
# Conditions: 2.29 µM; 96 h
# In short: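 Stem-like cells derived from OVCAR-3 spheroids were dissociated with trypsin and seeded at 50,000 cells/mL in stem cell medium in ultra-low attachment 96-well plates, then preincubated for 24 h. Each compound was added at 2.29 uM to 4 replicate wells and left for 96 h at 37°C, 5% CO2. Viability came from TOX8 resazurin fluorescence (ex 560/em 590 nm) read after 4 h. Percent growth was expressed relative to untreated wells, after blank subtraction and removal of outliers by the Grubbs test.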
row,Compound,cell growth [%]
1,COc1ccccc1/C=C1\Sc2scc(-c3cccc([N+](=O)[O-])c3)[n+]2C1=O,128 ± 18
2,O=C(O)c1ccc(Nc2c3ccccc3nc3ccccc23)cc1,98 ± 12
3,COc1ccc2cc1Oc1ccc(cc1)CC1c3c(cc(OC)c4c3Oc3cc5c(cc3O4)CCNC5C2)CCN1C (stereo not drawn),71.8 ± 23
4,O=C(O)CC(NC(=O)CP(=O)(O)O)C(=O)O (stereo not drawn),106 ± 16
5,Cc1ccc([N+](=O)[O-])cc1NC(=O)c1cccc([N+](=O)[O-])c1O,146 ± 41
6,COC(=O)C1(C)CCCC2(C)c3cc(OC)ccc3C(=O)C(Br)C12 (stereo not drawn),89.4 ± 39
7,COc1cc2c3c(n(C)c(=O)c2cc1OC)-c1cc2c(cc1C3=O)OCO2,101 ± 38
8,COc1cc(C[C@H]2c3cc(OC)c(OC)cc3CCN2C)c(Oc2cc3c(cc2OC)-c2c(OC)c(OC)cc4c2[C@H](C3)N(C)CC4)cc1OC,77.8 ± 11
9,CC1(C)CC(Nc2ccc(Nc3ccccc3)cc2)CC(C)(C)N1,72.4 ± 10
10,COC(=O)NC1C(C)OC(OC2C/C=C(/C)C3C=CC4C(OC5CC(OC6CCC(OC7CC(O)C(OC8CCC(O)C(C)O8)C(C)O7)C(C)O6)C(OC(C)=O)C(C)O5)C(C)CC(C)C4C3(C)/C(O)=C3/C(=O)OC4(CC(C=O)=CC(O)C4/C=C\2C)C3=O)CC1(C)[N+](=O)[O-] (stereo not drawn),61.9 ± 10
11,CNC(=S)N/N=C/c1ccc([N+](=O)[O-])s1,87.9 ± 21
12,C[C@H](CSC(=O)c1ccccc1)C(=O)N1c2ccccc2C[C@H]1C(=O)O,90.9 ± 9.5
13,O=C(CC1(O)C(=O)Nc2c(Cl)cc(Cl)cc21)c1cccc2ccccc12 (stereo not drawn),90.9 ± 16
14,Cn1c(=O)c2nc3sc4c(n3c2n(C)c1=O)C(=O)c1ccccc1C4=O,115 ± 20
15,O=C1NC(=O)[C@H]2[C@H]3C=C[C@@H]([C@@H]12)[C@@H]1[C@H]2C(=O)NC(=O)[C@H]2[C@H]31,121 ± 29
16,CC(C)CCCC(=O)CCCCCCC(=O)CCN(O)C(=O)C(N)CO (stereo not drawn),136 ± 15
17,CC/C(=C(\c1ccccc1)c1ccc(OCCN(C)C)cc1)c1ccccc1,115 ± 14
18,CCCCC(/C=N/N=C(N)N)CC.Cc1cc(O)c(C(C)C)cc1S(=O)(=O)O,91.8 ± 17
19,CCC1CN2CCc3cc(OC)c(OC)cc3C2CC1CC1c2cc(OC)c(OC)cc2CCN1C(=O)C1CCCN1C(=O)OCc1ccccc1 (stereo not drawn),122 ± 21

row,Compound,cell growth [%]
1,COc1cc2c(c(O)c1OC)-c1c(cc(OC)c(OC)c1OC)C[C@@H](C)[C@@H](C)C2,82 ± 20
2,Cc1cc(O)c2c(c1)C(=O)c1cc(O)cc(O)c1C2=O,107 ± 17
3,CCC1CN2CCc3cc(OC)c(OC)cc3C2CC1CC1c2cc(OC)c(OC)cc2CCN1C(=O)C(Cc1c[nH]c2ccccc12)NC(=O)OC(C)(C)C (stereo not drawn),94 ± 23
4,CCCCCCCCCCSCC(CO)NC(=O)/C=C/c1c(C)[nH]c(=O)[nH]c1=O (stereo not drawn),107 ± 23
5,CC(=O)NCCCCCCNC(C)=O,119 ± 7.8
6,CN(Cc1cnc2nc(N)nc(N)c2n1)c1ccc(C(=O)NC(CCC(=O)O)C(=O)O)c2ccccc12 (stereo not drawn),84.7 ± 30
7,BrC(/C=N/Nc1nnc(-c2ccccc2)c(-c2ccccc2)n1)C(Br)c1ccccc1 (stereo not drawn),93.9 ± 17
8,COc1ccc(OC)c2nc3c(C(=O)NCCN(C)C)cccc3nc12,119 ± 27
9,CC1=C(O)c2ccccc2C(=O)C1=O,91.9 ± 56
10,CCOc1cccc(/C=N/N=C2\C(=O)Nc3c(Cl)cc(Cl)cc32)c1O,85.4 ± 13
11,CO[C@H](C(=O)[C@@H](O)[C@@H](C)O)[C@@H]1Cc2cc3cc(O[C@H]4C[C@@H](O[C@H]5C[C@@H](O)[C@H](O)[C@@H](C)O5)[C@H](O)[C@@H](C)O4)c(C)c(O)c3c(O)c2C(=O)[C@H]1O[C@H]1C[C@@H](O[C@H]2C[C@@H](O[C@H]3C[C@](C)(O)[C@H](O)[C@@H](C)O3)[C@@H](O)[C@@H](C)O2)[C@H](O)[C@@H](C)O1,10.8 ± 3.6
12,Cc1ccc(S(=O)(=O)c2ccc([N+](=O)[O-])o2)cc1,47.4 ± 31
13,COc1cc(NS(C)(=O)=O)ccc1Nc1c2ccccc2nc2ccccc12,41.4 ± 12
14,CCOC(=O)C(C)NC(=O)N(C)C12CC3CC(CC(C3)C1)C2 (stereo not drawn),8 ± 3.5
15,Cc1cccc(C)c1NC(=O)C(=O)C(c1ccccc1Cl)S(=O)(=O)Cc1ccccc1Cl (stereo not drawn),85.2 ± 16
16,CCCCS(=N)(=O)CCC(N)C(=O)O (stereo not drawn),86.6 ± 8.1
17,O=c1[nH]c(=O)n(C2CCCO2)cc1F (stereo not drawn),24.9 ± 6.8
18,O=C1c2ccccc2C(=O)c2nc(-c3ccccc3)c(-c3ccccc3)nc21,137 ± 51
19,Nc1nc(N)c(N=Nc2ccccc2)c(=O)[nH]1,84.4 ± 21
